Data: paper PMC7862700, “An all-to-all approach to the identification of sequence-specific readers for epigenetic DNA modifications on cytosine”

Experiments:
Test in all cases: DAPPL (digital affinity profiling via proximity ligation, sequencing); 10 mM Tris-HCl pH 7.5, 50 mM NaCl, 1 mM DTT, 4% glycerol, room temperature, 30 min; GST-TFs on glutathione beads, 16-mer random dsDNA library, 0.1% formaldehyde crosslink after washing; high values mean tight binding
[1] = biological target: T1, FEV (Homo sapiens, UniProt Q99581 1-238); settings: protein: recombinant; tags: N-terminal GST; dsDNA, one strand shown
T1 sequence: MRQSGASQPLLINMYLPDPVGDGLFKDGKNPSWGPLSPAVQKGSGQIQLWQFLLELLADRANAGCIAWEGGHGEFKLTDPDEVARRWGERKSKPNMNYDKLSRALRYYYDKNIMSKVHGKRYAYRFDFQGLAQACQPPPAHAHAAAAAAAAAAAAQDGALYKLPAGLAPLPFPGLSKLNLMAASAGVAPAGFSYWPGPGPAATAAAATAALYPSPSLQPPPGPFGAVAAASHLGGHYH
How it was run: (§1)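 In yeast, human transcription factors were expressed with a GST fusion, then pulled down on glutathione beads and given DNA barcodes. Pooled with a tag-only sample, they were exposed to 200 nmole of a 16-mer random double-stranded DNA library (Tris/NaCl/DTT/glycerol buffer, room temperature, 30 min), washed, crosslinked with 0.1% formaldehyde, proximity-ligated using BsaI/T4 ligase for 1 h at 37 °C, PCR-amplified and read on an Illumina NextSeq500. Each hexamer's frequency of reads for a factor, divided by the matching frequency for the tag-only sample, gives the binding signal.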

[2] = biological target: ETV5 (Homo sapiens, UniProt P41161 1-510); settings: protein: recombinant; tags: N-terminal GST; dsDNA, one strand shown
How it was run: as §1

[3] = biological target: HSF1 (Homo sapiens, UniProt Q00613 1-529); settings: protein: recombinant; tags: N-terminal GST; chain copies: 3; dsDNA, one strand shown
How it was run: as §1

[4] = biological target: T2, SPIC (Homo sapiens, UniProt Q8N5J4 1-248); settings: protein: recombinant; tags: N-terminal GST; dsDNA, one strand shown
T2 sequence: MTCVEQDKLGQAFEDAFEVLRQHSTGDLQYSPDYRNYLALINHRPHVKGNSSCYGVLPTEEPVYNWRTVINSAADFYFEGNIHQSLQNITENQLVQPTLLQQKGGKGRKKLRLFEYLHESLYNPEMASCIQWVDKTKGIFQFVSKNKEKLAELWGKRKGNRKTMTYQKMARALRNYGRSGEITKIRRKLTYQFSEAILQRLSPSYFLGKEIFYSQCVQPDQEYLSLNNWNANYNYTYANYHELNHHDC
How it was run: as §1

[5] = biological target: ELF4 (Homo sapiens, UniProt Q99607 1-663); settings: protein: recombinant; tags: N-terminal GST; dsDNA, one strand shown
How it was run: as §1

[6] = biological target: T3, ELK4 (Homo sapiens, UniProt P28324-2 1-405); settings: protein: recombinant; tags: N-terminal GST; dsDNA, one strand shown
T3 sequence: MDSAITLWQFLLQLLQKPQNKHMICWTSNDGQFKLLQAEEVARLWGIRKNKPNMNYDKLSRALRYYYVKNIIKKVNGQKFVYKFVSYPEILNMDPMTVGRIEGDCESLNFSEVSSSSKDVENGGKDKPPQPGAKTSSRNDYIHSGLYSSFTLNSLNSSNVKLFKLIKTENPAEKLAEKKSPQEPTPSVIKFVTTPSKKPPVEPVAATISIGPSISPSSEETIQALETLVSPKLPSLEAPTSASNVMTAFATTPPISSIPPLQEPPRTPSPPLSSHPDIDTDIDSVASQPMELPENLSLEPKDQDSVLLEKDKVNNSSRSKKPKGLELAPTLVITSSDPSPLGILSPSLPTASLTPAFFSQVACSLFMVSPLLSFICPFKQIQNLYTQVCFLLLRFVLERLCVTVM
How it was run: as §1

[7] = biological target: T4, ETV2 (Homo sapiens, UniProt O00321 1-342); settings: protein: recombinant; tags: N-terminal GST; dsDNA, one strand shown
T4 sequence: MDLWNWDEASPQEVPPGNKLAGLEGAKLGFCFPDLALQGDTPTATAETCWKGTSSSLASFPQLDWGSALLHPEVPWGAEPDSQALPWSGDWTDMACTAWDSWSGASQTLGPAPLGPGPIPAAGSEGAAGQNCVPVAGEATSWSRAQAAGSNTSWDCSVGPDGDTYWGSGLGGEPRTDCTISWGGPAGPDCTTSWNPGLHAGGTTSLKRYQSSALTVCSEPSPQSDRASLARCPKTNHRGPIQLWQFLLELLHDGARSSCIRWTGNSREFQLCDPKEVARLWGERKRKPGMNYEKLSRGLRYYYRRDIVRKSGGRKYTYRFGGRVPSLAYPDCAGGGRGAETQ
How it was run: as §1

[8] = biological target: T5, ELF3 (Homo sapiens, UniProt P78545 1-371); settings: protein: recombinant; tags: N-terminal GST; dsDNA, one strand shown
T5 sequence: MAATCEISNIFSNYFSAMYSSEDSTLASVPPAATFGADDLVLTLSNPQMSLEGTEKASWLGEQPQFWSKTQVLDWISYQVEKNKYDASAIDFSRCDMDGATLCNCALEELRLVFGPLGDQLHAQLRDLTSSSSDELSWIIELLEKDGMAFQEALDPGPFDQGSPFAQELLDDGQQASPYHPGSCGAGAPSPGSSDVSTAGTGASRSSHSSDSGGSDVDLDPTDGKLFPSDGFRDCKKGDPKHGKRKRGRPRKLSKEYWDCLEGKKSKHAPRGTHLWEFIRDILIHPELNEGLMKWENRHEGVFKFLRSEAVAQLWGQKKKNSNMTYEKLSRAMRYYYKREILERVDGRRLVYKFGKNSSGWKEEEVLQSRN
How it was run: as §1

[9] = biological target: ETV1 (Homo sapiens, UniProt P50549 1-477); settings: protein: recombinant; tags: N-terminal GST; dsDNA, one strand shown
How it was run: as §1

Chain of ELF4 (Q99607 whole entry): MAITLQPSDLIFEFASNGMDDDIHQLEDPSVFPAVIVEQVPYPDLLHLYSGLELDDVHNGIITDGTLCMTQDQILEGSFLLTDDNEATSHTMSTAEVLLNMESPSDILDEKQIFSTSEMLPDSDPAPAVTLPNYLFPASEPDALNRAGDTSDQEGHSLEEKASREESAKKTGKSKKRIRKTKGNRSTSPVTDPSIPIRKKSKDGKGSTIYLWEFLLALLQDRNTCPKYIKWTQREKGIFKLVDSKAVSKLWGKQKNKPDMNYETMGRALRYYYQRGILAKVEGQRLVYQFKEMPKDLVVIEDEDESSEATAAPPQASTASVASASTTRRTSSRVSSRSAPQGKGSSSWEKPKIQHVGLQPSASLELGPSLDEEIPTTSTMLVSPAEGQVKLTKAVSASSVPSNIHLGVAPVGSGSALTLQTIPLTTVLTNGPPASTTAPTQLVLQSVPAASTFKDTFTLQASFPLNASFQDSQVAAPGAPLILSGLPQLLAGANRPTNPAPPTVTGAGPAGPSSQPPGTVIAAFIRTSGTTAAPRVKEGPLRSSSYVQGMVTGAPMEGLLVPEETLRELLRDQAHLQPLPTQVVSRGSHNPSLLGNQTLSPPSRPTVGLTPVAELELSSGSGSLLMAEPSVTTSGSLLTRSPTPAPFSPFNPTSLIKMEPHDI
Chain of ETV1 (P50549 whole entry): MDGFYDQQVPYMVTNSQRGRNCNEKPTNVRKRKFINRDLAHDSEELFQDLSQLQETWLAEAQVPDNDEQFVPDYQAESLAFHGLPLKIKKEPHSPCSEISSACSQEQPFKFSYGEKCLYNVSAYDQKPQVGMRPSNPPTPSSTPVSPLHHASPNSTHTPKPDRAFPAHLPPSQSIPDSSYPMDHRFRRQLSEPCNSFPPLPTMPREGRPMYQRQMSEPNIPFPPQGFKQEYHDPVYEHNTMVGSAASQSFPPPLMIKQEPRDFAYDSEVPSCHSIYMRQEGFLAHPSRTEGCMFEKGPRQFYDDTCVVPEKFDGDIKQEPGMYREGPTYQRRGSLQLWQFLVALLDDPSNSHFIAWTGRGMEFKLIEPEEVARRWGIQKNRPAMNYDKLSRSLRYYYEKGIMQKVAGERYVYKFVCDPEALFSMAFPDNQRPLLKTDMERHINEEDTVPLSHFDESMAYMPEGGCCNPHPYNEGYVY
Chain of HSF1 (Q00613 whole entry): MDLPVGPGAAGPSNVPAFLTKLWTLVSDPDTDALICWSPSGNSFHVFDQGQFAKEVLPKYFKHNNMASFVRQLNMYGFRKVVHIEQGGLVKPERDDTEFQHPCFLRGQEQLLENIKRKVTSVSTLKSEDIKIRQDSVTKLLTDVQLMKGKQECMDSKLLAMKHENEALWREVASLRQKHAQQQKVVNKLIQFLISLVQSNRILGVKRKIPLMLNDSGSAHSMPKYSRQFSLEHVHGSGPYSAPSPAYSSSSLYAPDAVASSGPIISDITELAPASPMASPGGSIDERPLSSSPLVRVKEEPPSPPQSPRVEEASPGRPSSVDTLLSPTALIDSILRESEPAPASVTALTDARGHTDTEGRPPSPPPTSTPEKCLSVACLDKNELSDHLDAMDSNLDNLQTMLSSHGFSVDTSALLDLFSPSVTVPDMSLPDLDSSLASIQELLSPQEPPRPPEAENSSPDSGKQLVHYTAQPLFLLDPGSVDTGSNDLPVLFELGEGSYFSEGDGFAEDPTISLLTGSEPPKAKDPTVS
Chain of ETV5 (P41161 whole entry): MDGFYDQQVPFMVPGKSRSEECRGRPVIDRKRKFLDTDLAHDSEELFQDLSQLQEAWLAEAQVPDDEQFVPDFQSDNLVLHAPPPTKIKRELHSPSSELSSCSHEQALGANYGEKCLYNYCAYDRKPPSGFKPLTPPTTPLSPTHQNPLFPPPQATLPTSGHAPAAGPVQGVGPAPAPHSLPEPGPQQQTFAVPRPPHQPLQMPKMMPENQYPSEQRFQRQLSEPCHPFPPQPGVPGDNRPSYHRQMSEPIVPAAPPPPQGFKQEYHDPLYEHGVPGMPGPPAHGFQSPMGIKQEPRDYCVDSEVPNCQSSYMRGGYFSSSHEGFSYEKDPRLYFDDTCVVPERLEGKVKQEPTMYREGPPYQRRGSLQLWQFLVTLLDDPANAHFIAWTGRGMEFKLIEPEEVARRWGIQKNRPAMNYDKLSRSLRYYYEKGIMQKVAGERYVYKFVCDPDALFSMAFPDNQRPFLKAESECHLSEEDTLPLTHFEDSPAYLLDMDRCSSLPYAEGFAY

Question: With CTGACA as the sequence, how does the binding signal [1] read?
Answer: 1.19 fold enrichment (6-mer frequency, TF over GST control)

Question: And the binding signal [2]?
Answer: 1.22 fold enrichment (6-mer frequency, TF over GST control)

Question: And the binding signal [3]?
Answer: 1.01 fold enrichment (6-mer frequency, TF over GST control)

Question: And the binding signal [4]?
Answer: 1.03 fold enrichment (6-mer frequency, TF over GST control)

Question: What about the binding signal [5] of the same sequence?
Answer: 1.27 fold enrichment (6-mer frequency, TF over GST control)

Question: What about the binding signal [6] of the same sequence?
Answer: 1.29 fold enrichment (6-mer frequency, TF over GST control)

Question: What about the binding signal [7] of the same sequence?
Answer: 1.2 fold enrichment (6-mer frequency, TF over GST control)

Question: And the binding signal [8]?
Answer: 1.25 fold enrichment (6-mer frequency, TF over GST control)

Question: What about the binding signal [9] of the same sequence?
Answer: 1.19 fold enrichment (6-mer frequency, TF over GST control)
